# Data from PubChem BioAssay (Tox21).
# Records with an inconclusive call do not appear. Unmarked numbers belong to inactive results. Calls of active or inactive are those of the source. Calls follow the shape of the full dose curve.
# Experiment: qHTS assay for small molecules that induce genotoxicity in human embryonic kidney cells expressing luciferase-tagged ATAD5 - cell viability (AID 651634); also: nearly all actives have a fitted effect of over 25% in size
# Details: HEK293T ATAD5-luc cells viability, CellTiter-Fluor, 15.5 h; series mostly up to 83.3 µM; activity, negative = cytotoxicity: at the top concentration
# Text: National Center for Advancing Translational Sciences [NCATS]
# NIH Chemical Genomics Center [NCGC]
# U.S. Environmental Protection Agency [EPA]
# National Institutes of Environmental Health Sciences [NIEHS]
# National Toxicology Program [NTP]
# U.S. Food and Drug Administration [FDA]
# Enhanced Level of Genome Instability Gene 1 (ELG1; human ATAD5) protein levels increase in response to various types of DNA damage. Using a luciferase reporter-gene tagged with ElG1, a cell-based assay [developed by Kyungjae Myung, NHGRI, NIH] was used to measure the induction of ATAD5 in human embryonic kidney cells (HEK293T). So, increase in luciferase activity can be used to identify the compounds that cause genetic stress. In addition to genotoxicity, these cells were also used to test for cytotoxicity by measuring the protease activity within live cells.
# Tox21 Assay Protocol Summary:
# For cytotoxicity screening, 2,000 cells in 5 uL/well were dispensed into white, solid-bottom 1536-well plates using a Multidrop Combi (Thermo Scientific) dispenser. Following transfer of 23 nL compound or DMSO vehicle by a pin tool, the plates were incubated 15.5 hr at 37C and 5% CO2. 1 ul CellTiter-Fluor reagent (Promega, Madison, WI) was then added to each plate and following 30 min incubation at 37C, fluorescence intensity was quantified on a ViewLux CCD-based plate reader.
# % is scaled to controls: 0 for no effect and ±100 for the full control effect.
SMILES,"activity, negative = cytotoxicity",Potency
COP(=O)(O)OC,10.9% [at 95.3 µM],
COC1=CC(=O)O[C@@H](/C=C/c2ccccc2)C1,12% [at 95.3 µM],
CCCCOC(C)=O,11.1% [at 95.3 µM],
CC1NCCOC1c1ccccc1 (stereo not given),25.7%,
C=C(Cl)CCl,14.5%,
CCOC(=O)C(SP(=S)(OC)OC)c1ccccc1 (stereo not given),29.5%,
O=P(O)(O)c1ccccc1,-11.1%,
CC[C@H](O)C(C[C@H](C)N(C)C)(c1ccccc1)c1ccccc1,4.12% [at 95.3 µM],
C/C(=N\NC(=O)Nc1cc(F)cc(F)c1)c1ncccc1C(=O)O,9.91%,
CCCCS(=O)(=O)Cl,9.51%,
NCC1(CC(=O)O)CCCCC1,4.99% [at 39.1 µM],
Oc1ccc2c3c1O[C@H]1[C@@H](O)C=C[C@H]4[C@@H](C2)NCC[C@@]341,9.25% [at 95.3 µM],
COP(=O)(OC)O/C(C)=C/C(=O)N(C)C,9.18% [at 95.3 µM],
Clc1cc2c(cc1Cl)Oc1cc(Cl)c(Cl)cc1O2,15.1% [at 0.33 µM],
CCOP(=S)(OCC)Oc1ccc(Cl)cc1Cl,13.3%,
CCCC(C)C1(CC)C(=O)N=C(S)NC1=O (stereo not given),24%,
O=S1(=O)OCCO1,8.21% [at 95.3 µM],
C/C=C/CC#N,-1.58% [at 95.3 µM],
ClCCCCCCCl,13.7%,
CNC(=O)Oc1cc(C)c(N(C)C)c(C)c1,-10.9%,

SMILES,"activity, negative = cytotoxicity",Potency
CCC1(c2cccc(O)c2)CCCCN(C)C1 (stereo not given),8.26% [at 39.1 µM],
CC1N=C(N)OC1c1ccccc1 (stereo not given),9.44%,
CCCCCCCC(=O)Cl,3.37% [at 95.3 µM],
CCNc1nc(NCC)nc(SC)n1,10.5%,
CCN[C@@H](C)Cc1cccc(C(F)(F)F)c1,-14.7%,
CCCCCCCCSC(=O)Oc1cc(Cl)nnc1-c1ccccc1,7.68%,
O=c1[nH]c2ccccc2o1,20.9%,
N#CN=C1SCCN1Cc1ccc(Cl)nc1,14.3%,
CCN(CCO)CCn1c(Cc2ccccc2)nc2c1c(=O)n(C)c(=O)n2C,10.9%,
CCCCCCC1CCOC1=O (stereo not given),7.6%,
CCOC(=O)Nc1cccc(OC(=O)Nc2ccccc2)c1,-2.33%,
CCOP(=S)(OCC)SCCl,5.42%,
C[C@H](N)C(=O)c1ccccc1,,inactive
CC(C)(C)C(=O)C(Cl)Cl,10.4%,
COc1ccc2c(C(=O)c3ccc(Cl)cc3)c(C)n(CC(=O)O)c2c1,-6.28%,
CNC(=O)Oc1ccccc1C(C)C,6.23%,
CC(C)[C@]12CC(=O)[C@H](C)[C@H]1C2,6.29%,
O=C(O)c1c(Cl)ccc2cc(Cl)cnc12,18.7%,
Cc1ccc2cc(C)ccc2c1,6.38%,
NNCc1ccccc1,2.49% [at 95.3 µM],
